# Assay results: PubChem BioAssay (Tox21)
# Inconclusive results are not listed. Activity calls are given as the source filed them. Calls come from the whole dose curve; as a rule, active = well fitted cell-killing curve with a large enough effect in the repeat runs; inconclusive = weak or mixed curves; inactive = no such curve, though single readings can be large or run the other way.
# Assay: qHTS assay to identify small molecule antagonists of the peroxisome proliferator-activated receptor delta (PPARd) signaling pathway - cell viability counter screen (AID 743213); note: nearly all actives have a fitted effect of over 50% in size
# Conditions: PPARd-bla HEK293H viability, CellTiter-Glo luminescence, 17 h; series mostly up to 62 µM
# Excerpt: U.S. Tox21 Program National Center for Advancing Translational Sciences [NCATS] NIH Chemical Genomics Center [NCGC] U.S. Environmental Protection Agency [EPA] National Institutes of Environmental Health Sciences [NIEHS] National Toxicology Program [NTP] U.S. Food and Drug Administration [FDA] Tox21 Assay Overview: The peroxisome proliferator-activated receptors (PPARs) are lipid-activated transcription factors of the nuclear receptor superfamily with three distinct subtypes namely PPAR alpha, PPAR delta (PPARd) and PPAR gamma. All these subtypes heterodimerizes with Retinoid X receptor (RXR) and have different physiological functions. […] To identify the compounds that inhibit PPAR-delta signaling, GeneBLAzer PPAR delta UAS-bla HEK293H cell line (Invitrogen, Carlsbad, CA, USA) containing a beta-lactamase reporter gene under the control of an Upstream Activator Sequence (UAS) was used to screen the Tox21 compound library. The cytotoxicity of the Tox21 compound library against the PPARd-bla cell line was tested in parallel by measuring the cell viability using CellTiter-Glo assay (Promega, Madison, WI) in the same wells.
# Tox21 Assay Protocol Summary: PPARd-bla cells were dispensed at 3000 cells/5uL/well in 1536-well black wall/clear bottom plates using a Multidrop Combi (Thermo Fisher Scientific, Waltham, MA) dispenser. After the assay plates were incubated at 37 C and 5% CO2 for 5 h, 23 nL of compounds dissolved in DMSO, positive controls or DMSO only was transferred to the assay plate by a Pintool station (Kalypsys, San Diego, CA), followed by addition of 1ul L165041 (300 nM, final concentration in the wells). The assay plates were incubated at 37 C for 17 h, and then 1 uL of LiveBLAzerTM B/G FRET substrate was added using a Bioraptr Flying Reagent Dispenser (FRD) workstation (Beckman Coulter, Indianapolis, IN, USA). The assay plates were incubated at room temperature for 2 h and fluorescence intensity was measured by an Envision plate reader (PerkinElmer, Shelton, CT). For cell viability readout that measures cytotoxicity, 3 ul/well of CellTiter-Glo reagent was added into the assay plates using a Bioraptr FRD. After 30 min incubation at room temperature, the luminescence intensity in the plates was measured using a ViewLux plate reader (PerkinElmer).
row,Structure (SMILES),outcome
1,COc1cc([N+](=O)[O-])ccc1N,inactive
2,Cc1ccccc1N1CCN(CCc2nnc3n2CCCC3)CC1,inactive
3,COCC(=O)Nc1c(I)c(C(=O)NCC(O)CO)c(I)c(C(=O)N(C)CC(O)CO)c1I (stereo not given),inactive
4,C[C@@H]1C[C@H]2[C@@H]3C[C@H](F)C4=CC(=O)C=C[C@]4(C)[C@@]3(F)[C@@H](O)C[C@]2(C)[C@@]1(O)C(=O)CO,inactive
5,Cc1ccc(S(=O)(=O)NC(=O)NC2CCCCCCC2)cc1,inactive
6,CC(=O)c1ccc(OCC(=O)N2CCCCC2)cc1,inactive
7,CNCc1ccccc1,inactive
8,CCC(C)(CCC(C)C)C(=O)[O-].CCC(C)(CCC(C)C)C(=O)[O-].[Zn+2] (stereo not given),inactive
9,O=C(O)c1c(Cl)ccc(Cl)c1Cl,inactive
10,O=C1c2ccccc2-c2ccccc21,inactive
11,CCCOCCOCCOCCO,inactive
12,CN(C)CCOCCN(C)CCO,inactive
13,CC(C)COC(=O)/C=C/c1ccccc1,inactive
14,CC(C)CCC(=O)CCC(C)C,inactive
15,CC(C)c1ccccc1O,inactive
16,CCCO,inactive
17,Cc1oc(=O)oc1CN1CCN(c2cc3c(cc2F)c(=O)c(C(=O)O)c2n3C(C)S2)CC1 (stereo not given),inactive
18,O=c1cc(O)c(Cl)c[nH]1,inactive
19,C=COCCOCCOC=C,inactive
20,O=S(=O)(O)c1cc(O)ccc1O,inactive

row,Structure (SMILES),outcome
1,CC(=O)N(CC(O)CO)c1c(I)c(C(=O)NCC(O)CO)c(I)c(C(=O)NCC(O)CO)c1I (stereo not given),inactive
2,O=S1(=O)CCCC1,inactive
3,NS(=O)(=O)c1ccc(Cl)c(S(N)(=O)=O)c1,inactive
4,CC(=O)OCC(=O)[C@@]1(O)[C@H](OC(C)=O)C[C@H]2[C@@H]3CCC4=CC(=O)C=C[C@]4(C)[C@@]3(F)[C@@H](O)C[C@@]21C,inactive
5,C1CCN2C[C@@H]3C[C@@H](CN4CCCC[C@@H]34)[C@H]2C1,inactive
6,COc1cccc2sc(N)nc12,inactive
7,CCN(CCC#N)c1ccccc1,inactive
8,CCOc1ccc(NC(=O)OC(C)C)cc1OCC,inactive
9,Cc1ccccc1C,inactive
10,O=C(O)C(=O)Nc1cccc(-c2nn[nH]n2)c1,inactive
11,C=C[Si](C)(C)O[Si](C)(C)C=C,inactive
12,O=C(O)c1ccccc1C(=O)OCc1ccccc1,inactive
13,O=P(O)(O)OCC(O)CO (stereo not given),inactive
14,FC(F)(F)c1ccc(Cl)cc1Cl,inactive
15,CC(C)COC(=O)CCCCC(=O)OCC(C)C,inactive
16,C[C@H]1O[C@H](O[C@H]2[C@H](O)[C@@H](O)[C@@H](O[C@H]3[C@H](O)[C@@H](O)[C@H](O)O[C@@H]3CO)O[C@@H]2CO)[C@H](O)[C@@H](O)[C@@H]1N[C@H]1C=C(CO)[C@@H](O)[C@H](O)[C@H]1O,inactive
17,CCOC(=O)CC#N,inactive
18,Nc1cc(S(=O)(=O)O)ccc1S(=O)(=O)O,inactive
19,CCOC(=O)C(C)(C)C,inactive
20,CCN(Cc1cccc(S(=O)(=O)O)c1)c1ccccc1,inactive
